From PubChem BioAssay
Pf growth 48h: P. falciparum growth inhibition at 48 hours (one generation); P. falciparum luciferase growth in erythrocytes, 48 h; Potency, µM (top dose mostly 28.7 µM), for the others: top-dose activity change, negative = inhibition, most hits filed as inhibitors; 310,000 tested, 5.9% active; AID 504832
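Luminescence readout; reporter = integrated firefly luciferase in P. falciparum. RBC culture at 2% hematocrit, 0.1% parasitemia final, 37 C/5% CO2; decreased signal taken as growth inhibition.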
AMA1 RON2 block: inhibitors of Plasmodium falciparum AMA1-RON2 interaction. Potency, µM (doses to about 58.2 µM), for inactives: at the highest dose activity change, negative = inhibition, most hits filed as inhibitors. 360,000 tested, 0.2% active. AlphaScreen AMA1-biotinylated RON2 peptide binding;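 further: 0% = vehicle wells and -100% = peptide control; nearly all actives have a fitted effect of over 45% in size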
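AMA1 (3D7) with his tag at 25 nM final met compounds first, then biotinylated RON2 peptide at 25 nM; detection used donor plus acceptor beads, 10 µg/mL apiece, read by AlphaScreen after 30 min at room temperature.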
Pf growth 96h: P. falciparum growth inhibition at 96 hours; 320,000 tested, 6.9% active; P. falciparum luciferase reporter growth, 96 h; Potency, µM (titrated, usually from 28.7 µM), inactives show top-dose activity change, negative = inhibition, actives largely listed as inhibitors; AID 504834
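Luminescence readout: decreased luciferase signal marks inhibited growth of reporter-expressing P. falciparum in infected red cells (2% hematocrit, 0.05% parasitemia final), exposed to compound two generations (96 h, 37 C, 5% CO2).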
HCV inhibitor: HCV inhibition; Huh7.5.1 HCVcc-Cre infection, luciferase reporter, 44 h; Potency, µM (highest dose often 41.8 µM), for the others: at the top dose activity change, negative = inhibition, actives largely listed as inhibitors; 340,000 tested, 3.4% active; AID 651820
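After 44 h co-culture of compound, cells and HCVcc-Cre (~0.5 moi), substrate is added for 15 min at room temperature and luciferase measured over 15 sec. Cells were seeded at 1,000/well and pre-cultured 4 h.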
Starred values were filed as active, the others as inactive; ? = inconclusive; . = not tested or not shown. Shown are actives, neighbours in structure and some others; about 11% of the full set was active somewhere. The call rests on the fitted dose curve; in most records, active means well fitted curve in the direction sought with a large enough effect; inconclusive means small, poorly fitted or top-dose-only effect, or another doubt; inactive means no such curve, though single readings can be large; an effect the other way counts as inactive or inconclusive. Unless noted, on the % scale 0 is the no-effect control and ±100 the full control effect; potency means the concentration at half of the fitted maximal effect.

SMILES | Pf growth 48h | AMA1 RON2 block | Pf growth 96h | HCV inhibitor
COc1ccccc1CNC(=O)c1oc2ccc(S(=O)(=O)N3CCCC3)cc2c1C | 2.94µM* | -10.8% | 209.2% | ?
O=C(COC(=O)c1ccc(F)cc1Cl)NC1CC1 | . | 9.2% | . | .
CCOC(=O)CCNC(=O)N1CCC(CCC(=O)NCc2ccc(F)cc2)CC1 | ? | 20.1% | ? | 2.1%
CC1CC(C)CN(C(=O)COC(=O)c2ccc(Cl)nc2)C1 (centres undefined) | -11.8% | 5.2% | 15.1% | 13.7%
CCC(C)N(NC(C)=O)c1nc(Cl)nc(NC(C)C)n1 (centres undefined) | 2.08µM* | 14.9% | ? | 0.5%
CCOC(=O)[C@]12CCC=C1N(Cc1ccccc1)C(=O)[C@H](CC(=O)NCC13CC4CC(CC(C4)C1)C3)C2 | . | -8.0% | . | .
CCn1c(SCC(=O)Nc2nccs2)nnc1-c1ccc(S(=O)(=O)N2CCCCCC2)cc1 | . | 24.0% | -6.7% | ?
COc1ccc(-c2nc3cc(C)c(Br)c(C)n3c2Cc2ccccc2C(F)(F)F)cc1OC | . | -17.1% | . | .
O=C(c1cccc(Cl)c1)N1CCC(N2CCC(C(=O)N3CCCC3)CC2)CC1 | ? | 1.2% | 14.7µM* | ?
CC(=O)N1CCc2cc(Br)cc(S(=O)(=O)NCCCN(C)Cc3ccccc3)c21 | ? | 3.3% | 1.8% | -21.6%
CC(=O)n1nc(-c2ccccc2)nc1NCc1ccc(N(C)C)cc1 | 37.1% | 8.91µM* | ? | 19.0%
COC(=O)c1sc(N)c(C(=O)OC)c1CSc1nc2sc3c(c2c(=O)n1C)CCC3 | ? | -18.1% | 1.65µM* | -21.8%
CN(C)S(=O)(=O)c1cccc(NC(=O)/C=C/c2ccc(S(=O)(=O)N3CCOCC3)cc2)c1 | 8.28µM* | 5.4% | ? | ?
Cc1cc(N2CCCC2)nc2ccccc12 | -9.7% | 6.1% | 0.1% | -20.3%
Cc1noc(C)c1COc1ccccc1C(=O)N1CCN(S(=O)(=O)c2ccccc2Br)CC1 | . | 18.7% | . | ?
O=C(OC1C[C@@H]2CC3C[C@H](C1)N2CC3=O)c1c[nH]c2ccccc12 (some centres undefined) | 13.5µM* | . | 13.5µM* | .
Cc1oc(-c2cc(F)cc(F)c2)nc1CN1CCN(C(=O)c2ccco2)CC1 | 4.6% | -0.7% | ? | ?
NNC(=O)Cn1c(COc2ccc(Cl)cc2)nc2ccccc21 | -29.1% | 41.0% | ? | 11.2µM*
O=C(Cn1cc[n+](CC(=O)c2ccccc2)c1)c1ccccc1 | 1.04µM* | 10.5% | ? | -4.3%
Cc1ccc(-n2ncc(C(=O)Nc3cc(Cl)ccc3Cl)c2C2CCNCC2)cc1 | ? | -23.3% | 31.7% | 12.6µM*
Cc1ccc(NC(=S)NNC(=O)c2cccc([N+](=O)[O-])c2)cc1Cl | 42.6% | 62.2% | 0.0% | 23.0%
CCOc1ncccc1C(=O)NNC(=O)c1cccc(S(=O)(=O)Nc2ccc(OC)cc2)c1 | -0.8% | 30.2% | 1.2% | .
CCOc1ccc(CCNC(=O)CCCn2nc(C)c3c(C)n(-c4ccccc4)nc3c2=O)cc1 | -9.8% | 3.0% | 13.1µM* | ?
COc1ccc(-n2ncc(C(C)NS(=O)(=O)c3ccc(C)s3)c2C)cc1 (centres undefined) | 6.7% | -8.2% | 8.28µM* | 0.4%
Cc1ccc(-n2sc3ccccc3c2=O)cc1 | 4.15µM* | 18.9% | -18.6% | ?
SMILES | Pf growth 48h | AMA1 RON2 block | Pf growth 96h | HCV inhibitor
COc1ccc([C@H]2N[C@]3(CCCN(Cc4ccc(C)cc4)C3=O)[C@H]3C(=O)N(Cc4ccccc4)C(=O)[C@@H]23)cc1 | . | 0.0% | . | .
Cc1cc(C)c(S(=O)(=O)c2ccccc2C)c(OCCN(C)C)n1 | . | -3.9% | -9.2% | 6.1%
CC(C)=CCC/C(C)=C/CNC(=O)C[C@H]1C[C@H](C(=O)N2CCOCC2)[C@@]2(C)c3[nH]c4cc(CCC(=O)N(C)C)ccc4c3CCN2C1=O | . | -7.5% | . | ?
Cc1c(NC(=O)COC(=O)C2=COCCO2)cccc1[N+](=O)[O-] | 27.4% | 0.8% | 62.8% | 6.5%
Cc1nc2cc(F)ccc2n1C1CCN(C(=O)c2ccc(F)cc2F)CC1 | ? | -12.3% | ? | ?
CCN(CC)S(=O)(=O)c1ccc(Cl)c(NC(=O)COc2ccc(OC)cc2)c1 | 0.0% | -8.0% | 13.1% | -12.5%
C/C(=N\Nc1nc2ccccc2[nH]1)c1ccc2c(c1)OCCO2 | 3.7µM* | 0.9% | ? | ?
Cc1sc2nc(CN3CCC(C)CC3)nc(Cl)c2c1C | 8.8% | . | 15.5% | ?
CC(C)(C)c1nnc(N/N=C/c2ccccc2O)n(N)c1=O | 3.29µM* | 11.1% | ? | ?
C(=N\Nc1nc2ccccc2[nH]1)/c1ccc2c(c1)OCO2 | 0.465µM* | 0.9% | ? | -21.0%
Oc1ccc(-n2nnnc2SCc2ccccc2Br)cc1 | ? | 37.4% | 13.1µM* | -8.9%
CCn1c(CCc2ccccc2)nc2ccccc21 | ? | -6.2% | 0.131µM* | -17.4%
O=[N+]([O-])c1ccc(C[n+]2cccc3ccc4cccnc4c32)cc1 | 0.262µM* | 81.1% | ? | ?
Nc1ccn([C@@H]2O[C@H](C(=O)NCc3ccc4c(c3)OCO4)[C@@H](O)[C@H]2O)c(=O)n1 | . | -7.8% | . | .
CCOC(=O)C1(CCOc2ccccc2)CCN(Cc2ccc(OC)c(O)c2)CC1 | ? | -1.6% | -24.0% | ?
COc1ccc(N2CCC(CNC(=S)Nc3c(C)cc(C)cc3C)C2)cc1 (centres undefined) | 11.7µM* | -18.4% | ? | ?
O=C(c1ccc(=O)[nH]n1)N1CCc2ccccc2C1 | -3.8% | 6.8% | -15.3% | 17.0%
Cc1cc(S(=O)(=O)N2CCN(c3ccccc3F)CC2)ccc1-n1cnnn1 | -14.1% | 8.7% | 11.7µM* | ?
c1ccc(-c2nc(-n3ccnc3)nc(-n3ccnc3)n2)cc1 | 8.28µM* | -17.5% | 2.33µM* | ?
CCOC(=O)C1CCCN(C(=O)c2cc(S(=O)(=O)Nc3ccccc3OC)ccc2C)C1 (centres undefined) | ? | -15.4% | ? | 10µM*
Nc1c(C(=O)NCCN2CCOCC2)c2nc3ccccc3nc2n1-c1ccccc1 | 9.28µM* | 18.2% | . | ?
COc1ccc(S(=O)(=O)N2c3ccccc3OCC2C)cc1 (centres undefined) | ? | -11.2% | ? | ?
CCOc1ccc(-n2c(-c3ccc(Cl)cc3)c[n+]3c2SCC3)cc1 | 13.1µM* | 9.0% | 0.0465µM* | -24.8%
CSCc1c(C(=O)NCCc2ccccn2)oc2ccccc12 | ? | -11.4% | ? | 11.7%
COc1c(N2CCNC(C)C2)c(F)cc2c(=O)c(C(=O)O)cn(C3CC3)c12 (centres undefined) | ? | . | 5.36µM* | .
SMILES | Pf growth 48h | AMA1 RON2 block | Pf growth 96h | HCV inhibitor
CC(C)(CC(=O)O)CC(=O)N1CCCN(c2nc3ccc(Cl)cc3s2)CC1 | 5.5% | -8.3% | 0.7% | -1.6%
NS(=O)(=O)c1ccc(CNC(=O)c2csc3c2CCCC3)cc1 | -4.7% | -0.4% | 21.1% | -2.8%
Cc1ccnn1-c1ccc(C(=O)OCC(=O)Nc2ccc(F)cc2)cc1 | 34.8% | -1.6% | -0.3% | -17.3%
Cc1cc(NC2CCCCC2)nc(N2CCOCC2)n1 | 2.0% | 13.6% | 130.3% | ?
Cc1ccc2oc(=O)c(/C=C(\O)C(C)(C)C)nc2c1 | ? | 58.6% | -5.2% | 2.8%
Cc1nc(/N=C(\N)NC(=O)c2ccccc2)nc2ccccc12 | 16.8% | 17.8% | 1.6% | ?
